TDP1 cell CPT: DT40-hTDP1 cell growth loss with CPT. AID 686979. chicken DT40 Tdp1-/-;hTDP1 cells + 20 nM CPT, ATP luminescence, 48 h. Potency, µM (top dose mostly 46.2 µM), inactives show at the top dose activity change, negative = growth inhibition, actives largely listed as inhibitors. 12% of 420,000 active; also: potency is read from the fitted curve at half-maximal effect; nearly all actives have a fitted effect of over 55% in size
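Cell growth measured by CellTiter-Glo luminescence after a minimum 48 h, 37 C compound exposure with 20 nM CPT in Tdp1-knockout DT40 cells stably expressing hTDP1, seeded 400/well; qHTS titration format.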
HT1080-NT tox: kills 2HG-producing HT-1080-NT fibrosarcoma cells. AID 686970. 1.6% of 360,000 active. HT-1080-NT fibrosarcoma viability, CellTiter-Glo ATP luminescence, 48 h. Potency, µM (series often up to 46.1 µM), inactives show top-dose activity, negative = less viability, hits mostly cytotoxic;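 also: NT is the 2HG producing partner of a matched IDH1 knockdown line; potency is read from the fitted curve at half-maximal effect; 0% = DMSO-treated cells and -100% = media-only wells without cells; nearly all actives have a fitted effect of over 55% in size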
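HT-1080-NT; 750 cells/well; 5% FBS RPMI; 48 h compound, 37 degrees C; CellTiter-Glo luminescence; curve fitting and curve-class assignment.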
TDP1 cell noCPT: qHTS for Inhibitors of human tyrosyl-DNA phosphodiesterase 1 (TDP1): qHTS in cells in absence of CPT; DT40 Tdp1-/- hTDP1 cells, no CPT, ATP luminescence, 48 h; Potency, µM (series often up to 46.2 µM), for the others: at the top dose activity change, negative = growth inhibition, hits mostly inhibitors; 15% of 420,000 active; also: potency is read from the fitted curve at half-maximal effect; nearly all actives have a fitted effect of over 55% in size
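DT40 Tdp1-/-;hTDP1 cells, no CPT (DMSO vehicle only), 400 cells/well; compounds pin-transferred; ≥48 hr, 37 °C; CellTiter-Glo 30 min RT dark, luminescence read.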
HT1080 IDH1KD tx: HT-1080 IDH1 knockdown cell toxicity (counter line); HT-1080 IDH1 knockdown viability, ATP luminescence, 48 h; Potency, µM (top dose mostly 46.1 µM), without a hit: at the highest dose activity, negative = toxicity, hits mostly cytotoxic; 2% of 360,000 active; AID 686971;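 also: potency is read from the fitted curve at half-maximal effect; 0% = DMSO wells and -100% = cell-free medium wells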
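CellTiter-Glo luminescence after 48 h compound exposure at 37 degrees C of IDH1-knockdown HT-1080 cells in 5% FBS RPMI. %Activity scaled between DMSO wells and cell-free media wells, with curves fitted and assigned curve classes.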
IL-1B inflam inh: inflammasome signaling inhibition, IL-1 beta readout; activity change, % at 57.5 µM; 4.7% of 360,000 active; THP-1 LPS/ATP IL-1B secretion, AlphaLISA, 16 h; hits give low values; AID 743279; in the data active = activity change below about -50%; inconclusive = mostly about -30% to -49%
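THP-1 cells pretreated 1 hr with compounds (up to 57.5 uM final), then stimulated with LPS (250 ng/mL final) plus ATP (1.25 mM final); secreted IL-1B measured by AlphaLISA after 16 hr, decreased signal indicating inhibition.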
ELG1 repair inh: blocks ELG1-dependent DNA repair in HEK293T cells; HEK293T ELG1-luciferase reporter, luminescence, 16 h; DNA damage induced by 5-fluorouridine; Potency, µM (series often up to 46.1 µM), without a hit: top-dose activity change, negative = inhibition, usual class: inhibitors; 2.3% of 330,000 active; AID 504467; also: potency is read from the fitted curve at half-maximal effect; nearly all actives have a fitted effect of over 55% in size
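Luminescence from the luciferase reporter, measured 30 min after ONE-Glo reagent at room temperature, was the read-out. Beforehand, 2,000 cells per well were exposed for 16 hr at 37 °C to 5-fluorouridine together with compound or vehicle.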
The depositor's hits bear a star; ? = inconclusive; / = no result shown; ! = not confirmed by another sample. Shown are actives, neighbours in structure and some others; about 19% of the full set was active somewhere. Unless noted, calls follow the shape of the dose curve; as a rule, active = well fitted curve in the direction sought with a large enough effect; inconclusive = small, poorly fitted or top-dose-only effect, or another doubt; inactive = no such curve, though single readings can be large; an effect the other way counts as inactive or inconclusive. Unless noted, % is scaled to controls: 0 for no effect and ±100 for the full control effect.

SMILES | TDP1 cell CPT | HT1080-NT tox | TDP1 cell noCPT | HT1080 IDH1KD tx | IL-1B inflam inh | ELG1 repair inh
CN1CCN(c2oc(-c3ccccc3)nc2S(=O)(=O)c2ccc(Br)cc2)CC1 | 16.4µM* | -18.6% | ? | -5.4% | ? | ?
Cc1ccc(S(=O)(=O)NC(CC(C)C)C(=O)NCCCn2nc(C)cc2C)cc1 (centres undefined) | 1.9% | -2.9% | 3.3% | -0.3% | -13.9 | 3.0%
CS(=O)(=O)c1nc(-c2ccccc2)c(-c2ccccc2)[nH]1 | 1.1% | 10.8% | -11.8% | 12.9% | -12.4 | 17.2%
O=C(CSCc1cc(=O)c2ccccc2[nH]1)Nc1cccc(C(F)(F)F)c1 | -24.6% | / | ? | / | / | /
CC(=O)Nc1ccc(S(=O)(=O)N2CCN(S(=O)(=O)N3CCOCC3)CC2)cc1 | ? | 7.1% | ? | -13.1% | -9.7 | -11.3%
COc1cc(/C=C2\C(=O)ON=C2c2ccccc2)cc(Br)c1O | 6.51µM* | 16.4µM* | 10.3µM* | ? | -29.4 | -1.5%
CCOC(=O)/C=C/C(=O)OCC(=O)Nc1ccc(Cl)cc1Cl | 0.5% | 8.8% | 2.7% | 9.2% | -6.5 | -8.5%
CC(=O)Nc1ccc(NC(=O)CSc2nc3ccccc3nc2N2CCOCC2)cc1 | -24.0% | / | -22.7% | / | / | /
CCCCN(C)C(=O)CSc1nc2ccccc2nc1Cc1ccc(C)cc1 | ? | / | 16.4µM* | / | / | /
COC(=O)c1ccccc1NC(=O)Cn1c(=O)n(CCCC(=O)NCCc2ccc(OC)c(OC)c2)c(=O)c2ccccc21 | -6.4% | / | -8.1% | / | / | /
Cn1c(=O)c2c(nc(CN3CCN(c4ccccc4F)CC3)n2CCCc2ccccc2)n(C)c1=O | 16.4µM* | 7.3% | 20.6µM* | 6.3% | -2.7 | /
Cc1cc(C)c(Cn2cnc3nc4c(cc3c2=O)CCCC4)c(C)c1 | -20.4% | / | ? | / | / | /
Cc1c(NC(=S)Nc2ccc(Cl)cc2)c(=O)n(-c2ccccc2)n1C | -12.1% | -2.1% | 0.4% | -6.7% | 0.0 | -5.7%
CCOC(=O)[C@H]1[C@H]2COc3ccc(Br)cc3[C@@H]2N2C(=O)c3ccc(Cl)cc3NC(=O)[C@@]12C | 18.4µM* | 5.0% | 18.4µM* | 7.4% | ? | -0.4%
COCCn1c(C)cc(C2=NNC(=Nc3ccc(OC)cc3)SC2)c1C | 23.1µM* | ? | 11.6µM* | 10.4% | 39.5 | 11.1%
c1ccc(Cn2c(-c3cccs3)nc3nc4ccccc4nc32)cc1 | / | / | / | / | / | 0.0%
COCCCNC(=O)c1c(N)n(/N=C/c2cccs2)c2nc3ccccc3nc12 | 18.4µM* | -4.3% | ? | -0.7% | 0.6 | ?
O=C(NCCCN1CCN(c2ccccc2F)CC1)c1cc2c(Cl)nc3ccccc3c2s1 | 16.4µM* | / | 14.6µM* | / | / | /
O=c1[nH]c(CN2CCN(c3ccc(O)cc3)CC2)nc2scc(-c3ccc(Cl)cc3)c12 | 3.66µM* | ? | 4.61µM* | 20.6µM* | 0.0 | ?
CC(NCCN(C)C)C1CCC2C3CCc4cc(O)ccc4C3CCC12C (centres undefined) | ? | ? | 1.64µM* | ? | -102.4* | /
C=CCCC(=O)N1C[C@H]2CON(C)[C@H]2C[C@H]1c1cccc(Oc2ccccc2)c1 | ? | 2.2% | ? | 9.7% | 14.8 | /
COc1ccc(/C=C/C(=O)Nc2ccccc2)cc1OC | 0.7% | ? | 11.6% | 12.6% | ? | ?
O=S(=O)(c1cccc2nonc12)N1CCN(c2ccc(F)cc2)CC1 | -1.5% | -5.9% | -4.8% | 0.3% | -25.1 | ?
CCN(CC)c1cc2c(cc1F)c(=O)c(S(=O)(=O)c1ccc(OC)cc1)cn2Cc1ccccc1 | ? | / | 23.1µM* | / | / | /
CCC1(C2=CCCCC2)C(=O)NC(=S)N=C1N (centres undefined) | -0.4% | 20.9% | -9.9% | 26.0% | 10.3 | /
SMILES | TDP1 cell CPT | HT1080-NT tox | TDP1 cell noCPT | HT1080 IDH1KD tx | IL-1B inflam inh | ELG1 repair inh
CCOC(=O)C1CCCN(c2cc(C)nc3c(-c4ccccc4OC)c(C)nn23)C1 (centres undefined) | 13µM* | / | ? | / | / | /
Cc1cccc(CCN=c2c([N+](=O)[O-])nn(-c3ccccc3)n2O)c1 | 14.6µM* | -3.0% | ? | -7.5% | ? | -2.7%
Cc1ccc(-c2nc(Nc3cccc(O)c3)c3ccccc3n2)cc1 | 20.6µM* | ? | 23.1µM* | -27.8% | ? | 20.6µM*
Cn1cc(S(=O)(=O)c2ccccc2)c(=O)c2cc(Cl)ccc21 | 16.4µM* | 29.0% | ? | 4.2% | -19.1 | ?
O=C(COc1ncnc2sccc12)NC1CCCCC1 | 1.5% | 10.5% | -1.8% | 8.5% | 33.3 | ?
C#CCCCCCCCCCCCc1ccco1 | 6.1% | / | ? | / | / | /
C#CCOc1c(Br)cc(/C=N/O)cc1OCC | -16.7% | -25.8% | 29.1µM* | -27.3% | 0.0 | ?
Cc1cccc(NC(=O)Cn2c(=O)n(CC3CCC(C(=O)NCCc4ccccc4)CC3)c(=O)c3ccccc32)c1 (centres undefined) | 18.4µM* | / | ? | / | / | /
Cc1ccccc1-n1c(-c2ccc(Cl)cc2)cnc1SCC(=O)NC1CCS(=O)(=O)C1 (centres undefined) | ? | -5.5% | ? | 2.4% | 5.4 | 12.9%
CC[C@]1(c2ccccc2)C(=O)N(C(=O)OC)N1C(=O)OC | 20.6µM* | 4.1% | 16.4µM* | 6.0% | -80.8* | -17.3%
Cc1cc(=O)c(C(=O)O)c(C)n1-c1ccccc1 | 1.8% | 2.7% | 0.5% | -6.9% | -27.3 | /
CCOC(=O)c1c(-c2ccccc2)csc1NC(=O)c1cc(=O)c2ccc(C)cc2o1 | -17.5% | / | -18.8% | / | / | /
O=C(Cn1ncc(Cl)c(Cl)c1=O)N1CCN(S(=O)(=O)c2ccc3ccccc3c2)CC1 | 2.91µM* | 2.59µM* | 4.61µM* | 3.66µM* | -102.7* | ?
O=S(=O)(Cc1ccccc1)Cc1cnc(Cl)s1 | 10.8% | 15.3% | -10.3% | 19.1% | 7.4 | 8.7%

Screening data as filed in PubChem.
